Laboratory results taken from PMC7862700, “An all-to-all approach to the identification of sequence-specific readers for epigenetic DNA modifications on cytosine”.

What was measured:
Assay in all cases: DAPPL (digital affinity profiling via proximity ligation, sequencing); 10 mM Tris-HCl pH 7.5, 50 mM NaCl, 1 mM DTT, 4% glycerol, room temperature, 30 min; GST-TFs on glutathione beads, 16-mer random dsDNA library, 0.1% formaldehyde crosslink after washing; high values mean tight binding
ETV5 = ETV5 (Homo sapiens, UniProt P41161 1-510); details: protein: recombinant; tags: N-terminal GST; dsDNA, one strand shown
ETV5, sequence (P41161 whole entry, the tested form may be a part): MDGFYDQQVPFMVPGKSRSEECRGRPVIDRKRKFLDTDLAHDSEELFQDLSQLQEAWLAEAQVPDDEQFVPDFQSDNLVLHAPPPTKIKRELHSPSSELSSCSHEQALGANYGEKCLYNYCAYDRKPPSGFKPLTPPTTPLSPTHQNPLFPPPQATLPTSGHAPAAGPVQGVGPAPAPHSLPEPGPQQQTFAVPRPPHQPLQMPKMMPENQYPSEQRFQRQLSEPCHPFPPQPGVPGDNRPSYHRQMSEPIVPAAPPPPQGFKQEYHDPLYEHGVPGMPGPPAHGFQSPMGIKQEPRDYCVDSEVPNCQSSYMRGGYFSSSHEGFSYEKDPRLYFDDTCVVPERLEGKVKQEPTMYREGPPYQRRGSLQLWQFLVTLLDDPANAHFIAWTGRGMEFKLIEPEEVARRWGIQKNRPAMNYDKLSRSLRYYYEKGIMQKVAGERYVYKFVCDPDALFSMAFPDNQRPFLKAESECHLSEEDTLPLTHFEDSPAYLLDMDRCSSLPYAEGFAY
In short: (§1)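 Yeast served to express human transcription factors as GST fusions, which were then captured on glutathione beads and labelled with DNA barcodes. Pooled with a tag-only sample, they were incubated with 200 nmole of a 16-mer random double-stranded DNA library for 30 min at room temperature in Tris/NaCl/DTT/glycerol buffer, washed, crosslinked with 0.1% formaldehyde, ligated by proximity, amplified by PCR and sequenced. Dividing each hexamer's read frequency for a factor by its frequency for the tag-only sample gives the binding signal.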

HSF1 = HSF1 (Homo sapiens, UniProt Q00613 1-529); details: protein: recombinant; tags: N-terminal GST; chain copies: 3; dsDNA, one strand shown
HSF1, sequence (Q00613 whole entry): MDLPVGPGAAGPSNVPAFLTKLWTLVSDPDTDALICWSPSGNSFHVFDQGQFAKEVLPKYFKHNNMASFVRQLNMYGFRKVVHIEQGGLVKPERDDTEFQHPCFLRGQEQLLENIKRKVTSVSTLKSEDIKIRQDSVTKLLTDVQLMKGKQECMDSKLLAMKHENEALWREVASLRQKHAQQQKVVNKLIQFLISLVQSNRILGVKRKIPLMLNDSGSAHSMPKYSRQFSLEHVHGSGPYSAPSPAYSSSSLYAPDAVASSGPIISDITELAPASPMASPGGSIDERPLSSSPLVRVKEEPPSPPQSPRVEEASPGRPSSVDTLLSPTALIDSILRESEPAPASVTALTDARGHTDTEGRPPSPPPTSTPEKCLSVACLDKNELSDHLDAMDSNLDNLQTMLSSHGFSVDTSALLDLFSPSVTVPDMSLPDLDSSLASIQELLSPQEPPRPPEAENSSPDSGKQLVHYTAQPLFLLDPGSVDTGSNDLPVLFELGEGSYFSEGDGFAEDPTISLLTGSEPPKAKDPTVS
In short: as §1

SPIC = target: T1, SPIC (Homo sapiens, UniProt Q8N5J4 1-248); details: protein: recombinant; tags: N-terminal GST; dsDNA, one strand shown
T1 sequence: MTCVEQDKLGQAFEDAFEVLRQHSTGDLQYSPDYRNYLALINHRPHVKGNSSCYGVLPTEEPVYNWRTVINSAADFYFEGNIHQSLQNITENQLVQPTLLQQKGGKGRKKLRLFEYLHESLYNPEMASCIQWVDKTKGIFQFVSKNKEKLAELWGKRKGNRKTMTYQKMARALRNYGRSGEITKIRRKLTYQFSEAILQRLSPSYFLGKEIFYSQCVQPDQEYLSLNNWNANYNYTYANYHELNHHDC
In short: as §1

ELF4 = ELF4 (Homo sapiens, UniProt Q99607 1-663); details: protein: recombinant; tags: N-terminal GST; dsDNA, one strand shown
ELF4, sequence (Q99607 whole entry): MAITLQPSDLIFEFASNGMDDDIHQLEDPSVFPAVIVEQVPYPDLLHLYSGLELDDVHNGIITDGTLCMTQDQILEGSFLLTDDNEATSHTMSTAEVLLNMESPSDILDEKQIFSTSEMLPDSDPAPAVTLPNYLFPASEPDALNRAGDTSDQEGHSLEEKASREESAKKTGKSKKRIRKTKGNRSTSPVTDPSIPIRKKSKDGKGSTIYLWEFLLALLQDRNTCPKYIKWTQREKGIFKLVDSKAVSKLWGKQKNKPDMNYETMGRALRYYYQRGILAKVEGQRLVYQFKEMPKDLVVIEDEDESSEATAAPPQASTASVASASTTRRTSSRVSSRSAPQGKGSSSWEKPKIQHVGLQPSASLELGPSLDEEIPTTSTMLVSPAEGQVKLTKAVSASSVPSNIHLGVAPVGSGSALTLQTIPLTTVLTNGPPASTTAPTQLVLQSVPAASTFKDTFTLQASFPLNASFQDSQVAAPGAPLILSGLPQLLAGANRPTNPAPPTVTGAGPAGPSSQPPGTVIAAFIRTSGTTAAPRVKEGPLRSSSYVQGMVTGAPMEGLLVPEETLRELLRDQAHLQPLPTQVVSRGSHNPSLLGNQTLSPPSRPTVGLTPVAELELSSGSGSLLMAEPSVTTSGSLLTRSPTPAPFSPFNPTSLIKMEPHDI
In short: as §1

ELK4 = target: T2, ELK4 (Homo sapiens, UniProt P28324-2 1-405); details: protein: recombinant; tags: N-terminal GST; dsDNA, one strand shown
T2 sequence: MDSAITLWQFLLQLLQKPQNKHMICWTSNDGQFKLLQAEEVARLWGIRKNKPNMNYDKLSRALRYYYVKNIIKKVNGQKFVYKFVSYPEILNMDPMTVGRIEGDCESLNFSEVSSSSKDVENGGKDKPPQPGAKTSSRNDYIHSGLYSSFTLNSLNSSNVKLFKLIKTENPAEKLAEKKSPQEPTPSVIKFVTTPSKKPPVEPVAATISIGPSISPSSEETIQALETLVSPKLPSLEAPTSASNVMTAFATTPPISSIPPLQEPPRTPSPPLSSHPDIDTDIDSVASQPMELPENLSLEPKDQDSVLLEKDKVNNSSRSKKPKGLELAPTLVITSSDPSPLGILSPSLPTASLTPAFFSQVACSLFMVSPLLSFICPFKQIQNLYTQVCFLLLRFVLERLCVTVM
In short: as §1

ETV2 = target: T3, ETV2 (Homo sapiens, UniProt O00321 1-342); details: protein: recombinant; tags: N-terminal GST; dsDNA, one strand shown
T3 sequence: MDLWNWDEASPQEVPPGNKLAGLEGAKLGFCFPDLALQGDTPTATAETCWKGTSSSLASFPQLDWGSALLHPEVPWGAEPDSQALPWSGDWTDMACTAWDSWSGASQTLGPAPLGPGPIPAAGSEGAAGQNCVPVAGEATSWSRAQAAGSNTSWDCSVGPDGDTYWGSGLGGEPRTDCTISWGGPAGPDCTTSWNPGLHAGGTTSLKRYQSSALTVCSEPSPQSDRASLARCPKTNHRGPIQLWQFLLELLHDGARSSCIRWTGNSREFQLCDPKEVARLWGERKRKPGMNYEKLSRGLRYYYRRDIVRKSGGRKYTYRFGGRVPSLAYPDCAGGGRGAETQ
In short: as §1

ELF3 = target: T4, ELF3 (Homo sapiens, UniProt P78545 1-371); details: protein: recombinant; tags: N-terminal GST; dsDNA, one strand shown
T4 sequence: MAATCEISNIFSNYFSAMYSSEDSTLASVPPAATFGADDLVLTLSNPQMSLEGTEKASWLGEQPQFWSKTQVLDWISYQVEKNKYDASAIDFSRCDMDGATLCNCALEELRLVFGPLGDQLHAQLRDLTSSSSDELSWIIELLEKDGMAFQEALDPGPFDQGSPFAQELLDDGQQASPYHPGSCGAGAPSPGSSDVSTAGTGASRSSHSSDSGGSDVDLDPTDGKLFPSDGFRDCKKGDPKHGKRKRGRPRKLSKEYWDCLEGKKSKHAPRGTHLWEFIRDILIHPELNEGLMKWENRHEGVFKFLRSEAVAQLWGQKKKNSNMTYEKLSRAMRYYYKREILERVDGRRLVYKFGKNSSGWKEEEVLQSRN
In short: as §1

CRX = CRX (Homo sapiens, UniProt O43186 1-299); details: protein: recombinant; tags: N-terminal GST; dsDNA, one strand shown
CRX, sequence (O43186 whole entry): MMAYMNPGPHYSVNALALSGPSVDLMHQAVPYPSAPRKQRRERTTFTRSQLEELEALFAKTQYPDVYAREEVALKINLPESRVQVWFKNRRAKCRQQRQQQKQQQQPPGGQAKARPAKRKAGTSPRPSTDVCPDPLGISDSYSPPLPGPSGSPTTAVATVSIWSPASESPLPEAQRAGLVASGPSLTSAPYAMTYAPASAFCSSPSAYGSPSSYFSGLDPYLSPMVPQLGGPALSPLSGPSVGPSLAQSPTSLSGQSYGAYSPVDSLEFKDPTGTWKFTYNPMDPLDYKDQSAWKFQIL
In short: as §1

ETV1 = ETV1 (Homo sapiens, UniProt P50549 1-477); details: protein: recombinant; tags: N-terminal GST; dsDNA, one strand shown
ETV1, sequence (P50549 whole entry): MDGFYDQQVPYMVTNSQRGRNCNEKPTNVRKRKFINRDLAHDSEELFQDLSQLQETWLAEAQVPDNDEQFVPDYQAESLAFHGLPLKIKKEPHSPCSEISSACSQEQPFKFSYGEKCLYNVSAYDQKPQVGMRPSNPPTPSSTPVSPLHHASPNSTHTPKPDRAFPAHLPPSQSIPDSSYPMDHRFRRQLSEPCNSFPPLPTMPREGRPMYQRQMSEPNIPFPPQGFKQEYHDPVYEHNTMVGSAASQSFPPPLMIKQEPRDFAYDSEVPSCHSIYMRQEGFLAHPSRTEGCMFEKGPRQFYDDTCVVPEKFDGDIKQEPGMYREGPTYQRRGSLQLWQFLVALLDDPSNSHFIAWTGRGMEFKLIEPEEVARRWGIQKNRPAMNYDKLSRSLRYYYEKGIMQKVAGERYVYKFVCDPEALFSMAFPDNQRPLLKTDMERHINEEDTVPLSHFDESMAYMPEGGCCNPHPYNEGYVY
In short: as §1

ERF = target: T5, ERF (Homo sapiens, UniProt P50548 1-548); details: protein: recombinant; tags: N-terminal GST; dsDNA, one strand shown
T5 sequence: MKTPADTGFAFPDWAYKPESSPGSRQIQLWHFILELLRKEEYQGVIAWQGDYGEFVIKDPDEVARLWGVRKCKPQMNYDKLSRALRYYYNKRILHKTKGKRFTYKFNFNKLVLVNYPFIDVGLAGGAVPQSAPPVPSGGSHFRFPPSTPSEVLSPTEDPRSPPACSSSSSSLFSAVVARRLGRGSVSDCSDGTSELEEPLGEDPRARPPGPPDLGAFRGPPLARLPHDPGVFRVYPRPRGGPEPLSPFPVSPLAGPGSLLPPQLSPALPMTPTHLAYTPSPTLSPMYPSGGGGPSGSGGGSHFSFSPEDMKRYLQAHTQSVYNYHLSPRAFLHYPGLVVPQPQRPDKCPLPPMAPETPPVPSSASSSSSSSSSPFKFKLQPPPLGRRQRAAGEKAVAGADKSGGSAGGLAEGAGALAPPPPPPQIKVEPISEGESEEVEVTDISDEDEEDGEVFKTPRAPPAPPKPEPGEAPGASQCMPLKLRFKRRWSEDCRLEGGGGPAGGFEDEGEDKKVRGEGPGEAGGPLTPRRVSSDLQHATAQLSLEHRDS
In short: as §1

ETV3L = target: T6, ETV3L (Homo sapiens, UniProt Q6ZN32 1-361); details: protein: recombinant; tags: N-terminal GST; dsDNA, one strand shown
T6 sequence: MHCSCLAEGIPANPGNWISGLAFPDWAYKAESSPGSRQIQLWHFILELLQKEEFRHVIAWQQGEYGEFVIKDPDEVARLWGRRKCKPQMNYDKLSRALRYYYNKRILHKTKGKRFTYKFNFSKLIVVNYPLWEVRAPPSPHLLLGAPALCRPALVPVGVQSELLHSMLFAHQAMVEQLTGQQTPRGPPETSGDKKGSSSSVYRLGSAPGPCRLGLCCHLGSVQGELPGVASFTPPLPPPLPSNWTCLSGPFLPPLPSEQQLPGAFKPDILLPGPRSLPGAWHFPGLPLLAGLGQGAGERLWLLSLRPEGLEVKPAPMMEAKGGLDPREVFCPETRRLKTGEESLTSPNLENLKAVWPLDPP
In short: as §1

ETS2 = target: T7, ETS2 (Homo sapiens, UniProt P15036 1-469); details: protein: recombinant; tags: N-terminal GST; dsDNA, one strand shown
T7 sequence: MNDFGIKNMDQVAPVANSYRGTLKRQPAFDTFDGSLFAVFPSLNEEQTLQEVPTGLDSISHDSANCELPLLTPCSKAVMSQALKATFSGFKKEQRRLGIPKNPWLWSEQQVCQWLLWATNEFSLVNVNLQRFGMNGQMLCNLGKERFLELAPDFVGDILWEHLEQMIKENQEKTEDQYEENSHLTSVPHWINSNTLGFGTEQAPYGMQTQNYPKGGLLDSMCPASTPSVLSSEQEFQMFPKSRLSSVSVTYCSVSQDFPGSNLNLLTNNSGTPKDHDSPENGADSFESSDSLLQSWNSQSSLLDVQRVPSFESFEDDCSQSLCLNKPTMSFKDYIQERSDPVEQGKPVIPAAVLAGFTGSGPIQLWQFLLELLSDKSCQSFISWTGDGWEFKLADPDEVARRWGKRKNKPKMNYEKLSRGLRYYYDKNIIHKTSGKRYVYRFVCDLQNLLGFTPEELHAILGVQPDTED
In short: as §1

SPDEF = target: T8, SPDEF (Homo sapiens, UniProt O95238 1-335); details: protein: recombinant; tags: N-terminal GST; dsDNA, one strand shown
T8 sequence: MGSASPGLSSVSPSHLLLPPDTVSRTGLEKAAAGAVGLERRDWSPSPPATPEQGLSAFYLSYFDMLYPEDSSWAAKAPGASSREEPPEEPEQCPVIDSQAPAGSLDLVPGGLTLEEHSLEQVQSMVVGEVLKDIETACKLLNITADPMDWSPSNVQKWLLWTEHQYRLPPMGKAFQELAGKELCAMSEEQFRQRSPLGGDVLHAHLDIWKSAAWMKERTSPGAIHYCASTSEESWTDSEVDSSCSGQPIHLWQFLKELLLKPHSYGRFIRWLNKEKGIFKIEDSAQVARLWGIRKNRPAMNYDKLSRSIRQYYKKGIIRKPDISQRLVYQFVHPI
In short: as §1

ELF5 = target: T9, ELF5 (Homo sapiens, UniProt Q9UKW6-2 1-255); details: protein: recombinant; tags: N-terminal GST; dsDNA, one strand shown
T9 sequence: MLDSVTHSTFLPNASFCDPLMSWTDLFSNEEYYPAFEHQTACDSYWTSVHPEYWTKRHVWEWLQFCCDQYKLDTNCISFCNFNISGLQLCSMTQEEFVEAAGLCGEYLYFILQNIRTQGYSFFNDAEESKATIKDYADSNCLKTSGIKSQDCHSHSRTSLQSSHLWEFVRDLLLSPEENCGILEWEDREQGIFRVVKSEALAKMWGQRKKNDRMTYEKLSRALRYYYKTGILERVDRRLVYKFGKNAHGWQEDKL
In short: as §1

ETV3 = target: T10, ETV3 (Homo sapiens, UniProt P41162-2 1-143); details: protein: recombinant; tags: N-terminal GST; dsDNA, one strand shown
T10 sequence: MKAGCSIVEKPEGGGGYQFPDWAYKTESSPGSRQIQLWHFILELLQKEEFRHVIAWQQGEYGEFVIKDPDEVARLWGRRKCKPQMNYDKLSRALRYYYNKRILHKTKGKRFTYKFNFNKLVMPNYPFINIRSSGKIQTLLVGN
In short: as §1

ETV6 = ETV6 (Homo sapiens, UniProt P41212 1-452); details: protein: recombinant; tags: N-terminal GST; dsDNA, one strand shown
ETV6, sequence (P41212 whole entry): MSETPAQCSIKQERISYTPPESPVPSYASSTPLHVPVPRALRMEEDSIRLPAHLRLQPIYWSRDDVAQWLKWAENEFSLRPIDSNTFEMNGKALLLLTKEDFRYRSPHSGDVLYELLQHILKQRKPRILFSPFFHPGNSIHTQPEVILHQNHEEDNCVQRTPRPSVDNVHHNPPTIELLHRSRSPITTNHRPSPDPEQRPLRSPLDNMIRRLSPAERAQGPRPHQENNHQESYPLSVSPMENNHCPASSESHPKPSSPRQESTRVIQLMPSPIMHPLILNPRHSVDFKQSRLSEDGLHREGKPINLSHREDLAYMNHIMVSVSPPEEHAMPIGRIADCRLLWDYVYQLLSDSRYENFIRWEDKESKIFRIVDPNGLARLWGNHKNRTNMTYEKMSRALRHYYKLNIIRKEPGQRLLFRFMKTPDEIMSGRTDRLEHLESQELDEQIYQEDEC
In short: as §1

FEV = target: T11, FEV (Homo sapiens, UniProt Q99581 1-238); details: protein: recombinant; tags: N-terminal GST; dsDNA, one strand shown
T11 sequence: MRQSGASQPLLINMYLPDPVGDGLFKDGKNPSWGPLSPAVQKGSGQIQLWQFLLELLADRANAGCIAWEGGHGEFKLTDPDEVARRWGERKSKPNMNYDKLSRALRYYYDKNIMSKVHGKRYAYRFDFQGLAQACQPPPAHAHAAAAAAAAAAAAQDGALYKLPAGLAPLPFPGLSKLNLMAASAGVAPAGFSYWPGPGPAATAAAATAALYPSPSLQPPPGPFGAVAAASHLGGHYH
In short: as §1

ETV7 = target: T12, ETV7 (Homo sapiens, UniProt Q9Y603 1-341); details: protein: recombinant; tags: N-terminal GST; dsDNA, one strand shown
T12 sequence: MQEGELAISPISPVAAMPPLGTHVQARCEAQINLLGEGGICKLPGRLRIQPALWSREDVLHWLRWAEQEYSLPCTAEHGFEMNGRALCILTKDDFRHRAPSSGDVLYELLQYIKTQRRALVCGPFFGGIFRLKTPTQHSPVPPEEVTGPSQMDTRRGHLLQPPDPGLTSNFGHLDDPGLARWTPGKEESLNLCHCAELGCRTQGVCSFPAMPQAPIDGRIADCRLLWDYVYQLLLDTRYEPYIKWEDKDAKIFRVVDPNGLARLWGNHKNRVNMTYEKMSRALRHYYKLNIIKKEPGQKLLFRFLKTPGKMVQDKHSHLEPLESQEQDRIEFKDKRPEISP
In short: as §1

Sequence	binding signal (ETV5)	binding signal (HSF1)	binding signal (SPIC)	binding signal (ELF4)	binding signal (ELK4)	binding signal (ETV2)	binding signal (ELF3)	binding signal (CRX)	binding signal (ETV1)	binding signal (ERF)	binding signal (ETV3L)	binding signal (ETS2)	binding signal (SPDEF)	binding signal (ELF5)	binding signal (ETV3)	binding signal (ETV6)	binding signal (FEV)	binding signal (ETV7)
TGTGGA	1.04 fold enrichment (6-mer frequency, TF over GST control)	1.13 fold enrichment (6-mer frequency, TF over GST control)	1.11 fold enrichment (6-mer frequency, TF over GST control)	1.06 fold enrichment (6-mer frequency, TF over GST control)	1.15 fold enrichment (6-mer frequency, TF over GST control)	1.13 fold enrichment (6-mer frequency, TF over GST control)	1 fold enrichment (6-mer frequency, TF over GST control)	1.06 fold enrichment (6-mer frequency, TF over GST control)	1.03 fold enrichment (6-mer frequency, TF over GST control)	1.15 fold enrichment (6-mer frequency, TF over GST control)	1.17 fold enrichment (6-mer frequency, TF over GST control)	1.02 fold enrichment (6-mer frequency, TF over GST control)	1.1 fold enrichment (6-mer frequency, TF over GST control)	1.02 fold enrichment (6-mer frequency, TF over GST control)	1.02 fold enrichment (6-mer frequency, TF over GST control)	1.07 fold enrichment (6-mer frequency, TF over GST control)	–	–
TAGCTG	1.06 fold enrichment (6-mer frequency, TF over GST control)	1.23 fold enrichment (6-mer frequency, TF over GST control)	1.09 fold enrichment (6-mer frequency, TF over GST control)	1.2 fold enrichment (6-mer frequency, TF over GST control)	1.23 fold enrichment (6-mer frequency, TF over GST control)	1.15 fold enrichment (6-mer frequency, TF over GST control)	1.17 fold enrichment (6-mer frequency, TF over GST control)	1.38 fold enrichment (6-mer frequency, TF over GST control)	1.12 fold enrichment (6-mer frequency, TF over GST control)	1.16 fold enrichment (6-mer frequency, TF over GST control)	1.14 fold enrichment (6-mer frequency, TF over GST control)	1.04 fold enrichment (6-mer frequency, TF over GST control)	–	1.13 fold enrichment (6-mer frequency, TF over GST control)	1.23 fold enrichment (6-mer frequency, TF over GST control)	1.2 fold enrichment (6-mer frequency, TF over GST control)	1.16 fold enrichment (6-mer frequency, TF over GST control)	1.15 fold enrichment (6-mer frequency, TF over GST control)
